Assay [1] is described as follows: qHTS assay to identify small molecule agonists of the peroxisome proliferator-activated receptor delta (PPARd) signaling pathway - cell viability counter screen (AID 743211). Further: nearly all actives have a fitted effect of over 55% in size. Further: potency means the concentration at half of the fitted maximal effect. The gist of the method:
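Read-out: CellTiter-Glo luminescence, 30 min RT, measured in the same wells as the beta-lactamase reporter. Cells: GeneBLAzer PPAR delta UAS-bla HEK293H, 3000 cells/well, compound exposure 17 h at 37C.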
Background: In qHTS, concentration-response curves come from the screen itself.

Assay [2] is described as follows: qHTS assay to identify small molecule antagonists of the peroxisome proliferator-activated receptor delta (PPARd) signaling pathway - cell viability counter screen (AID 743213). Further: nearly all actives have a fitted effect of over 50% in size. Further: potency means the concentration at half of the fitted maximal effect. The gist of the method: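 Luminescence from CellTiter-Glo, added after the bla read and incubated 30 min at room temperature, gives viability of HEK293H PPARd-bla cells exposed to compounds for 17 h at 37 C with 300 nM L165041.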

The target of assay [3] is Peroxisome proliferator-activated receptor delta (Homo sapiens) (UniProt Q03181). Put plainly: qHTS assay to identify small molecule antagonists of the peroxisome proliferator-activated receptor delta (PPARd) signaling pathway (AID 743215; active means well fitted inhibition curve with a large enough effect in the signal ratio in the repeat runs, not every such curve was filed as active; the % refers to the signal ratio;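 further: cells stimulated with agonist L165041 at 300 nM final during compound exposure; series mostly up to about 62 µM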). The gist of the method: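 Antagonist-mode beta-lactamase reporter screen: HEK293H cells with UAS-bla under PPARd control, stimulated by 300 nM L165041 (final) alongside test compound for 17 h at 37 C, then FRET fluorescence after 2 h substrate incubation.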

Assay [4] addresses Bile acid receptor (Homo sapiens) (UniProt Q96RI1). The experiment in a line: qHTS assay to identify small molecule antagonists of the farnesoid-X-receptor (FXR) signaling pathway (AID 743217; active means well fitted inhibition curve with a large enough effect in the signal ratio in the repeat runs, not every such curve was filed as active; the % refers to the signal ratio). The gist of the method: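 Beta-lactamase reporter under UAS control in HEK 293T cells; compound exposure 16 h at 37 °C in the presence of chenodeoxycholic acid (50 uM final); signal from B/G FRET substrate after 2 h at room temperature.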

Assay [5] in a line: qHTS assay to identify small molecule agonists of the farnesoid-X-receptor (FXR) signaling pathway - cell viability counter screen (AID 743218). Further: nearly all actives have a fitted effect of over 45% in size. Further: potency means the concentration at half of the fitted maximal effect. The gist of the method:
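In GeneBLAzer FXR-UAS-bla HEK 293T cells, compounds act for 16 h at 37 C. Cell viability is then scored in the reporter wells by CellTiter-Glo, 30 min at RT, luminescence.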

Assay [6] has as its target Bile acid receptor (Homo sapiens) (UniProt Q96RI1). Put plainly: qHTS assay to identify small molecule agonists of the farnesoid-X-receptor (FXR) signaling pathway (AID 743220; active means well fitted activation curve with a large enough effect in the signal ratio in the repeat runs, not every such curve was filed as active; the % refers to the signal ratio). The method, boiled down: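 Beta-lactamase reporter under UAS control in GeneBLAzer FXR HEK 293T cells (5000/well) measured with LiveBLAzer FRET substrate after 2 h at room temperature. Compound exposure lasted 16 h at 37C.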

Assay [7] concerns the target Vitamin D3 receptor (Homo sapiens) (UniProt P11473). The experiment in a line: qHTS assay to identify small molecule antagonists of the vitamin D receptor (VDR) signaling pathway (AID 743223; active means well fitted inhibition curve with a large enough effect in the signal ratio in the repeat runs, not every such curve was filed as active; the % refers to the signal ratio). The gist of the method:
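Beta-lactamase reporter read-out: FRET substrate fluorescence after 2 h at room temperature, following 16 h exposure of VDR-bla cells to test compound plus 3 nM (final) 1alpha,25-dihydroxyvitamin D3 agonist at 37C.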

For assay [8], the target named is Peroxisome proliferator-activated receptor delta (Homo sapiens) (UniProt Q03181). The experiment in a line: qHTS assay to identify small molecule agonists of the peroxisome proliferator-activated receptor delta (PPARd) signaling pathway (AID 743212; calls by dose curve). The gist of the method: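 HEK293H UAS-bla reporter cells, human PPARd system; compounds delivered in DMSO after 5 h plating, then at 37 C. Beta-lactamase FRET read, 2 h RT substrate step.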

Assay [9] is described as follows: qHTS assay to identify small molecule antagonists of the farnesoid-X-receptor (FXR) signaling pathway - cell viability counter screen (AID 743221; active means well fitted cell-killing curve with a large enough effect in the repeat runs, not every such curve was filed as active; further: nearly all actives have a fitted effect of over 50% in size). The method, boiled down: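 HEK 293T FXR-bla cells, 5 h pre-incubation; compound + CDCA 50 uM final, 16 h, 37 C; beta-lactamase FRET read first, then CellTiter-Glo luminescence, 30 min RT.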
The target of assay [10] is Vitamin D3 receptor (Homo sapiens) (UniProt P11473). Put plainly: qHTS assay to identify small molecule agonists of the vitamin D receptor (VDR) signaling pathway (AID 743222; calls by dose curve). The gist of the method:
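Agonist activity measured in VDR-bla reporter cells. Exposure 16 h, 37C, 5% CO2; detection by B/G FRET substrate, 2 h RT.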

Results filed as inconclusive are left out. A number with no mark means an inactive call. Activity calls are given as the source filed them. Unless noted, the call rests on the fitted dose curve; in most records, active means well fitted curve in the direction sought with a large enough effect in the repeat runs; inconclusive means weak or mixed curves; inactive means no such curve, though single readings can be large; an effect the other way counts as inactive or inconclusive.

This is an account of results in PubChem BioAssay (Tox21).

Peroxisome proliferator-activated receptor delta (Homo sapiens), sequence (Q03181 whole entry, looked up): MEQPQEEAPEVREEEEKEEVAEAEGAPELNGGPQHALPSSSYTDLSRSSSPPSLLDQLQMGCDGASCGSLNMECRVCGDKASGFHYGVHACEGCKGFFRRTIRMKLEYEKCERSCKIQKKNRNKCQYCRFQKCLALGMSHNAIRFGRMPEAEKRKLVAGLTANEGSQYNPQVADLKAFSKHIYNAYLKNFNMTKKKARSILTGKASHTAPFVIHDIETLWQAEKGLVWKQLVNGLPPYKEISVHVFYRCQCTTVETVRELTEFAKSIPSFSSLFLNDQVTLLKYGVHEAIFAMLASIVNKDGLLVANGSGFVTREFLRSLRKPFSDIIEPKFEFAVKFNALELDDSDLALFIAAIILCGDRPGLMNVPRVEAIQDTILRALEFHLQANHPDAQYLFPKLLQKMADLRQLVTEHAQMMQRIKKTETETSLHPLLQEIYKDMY
Bile acid receptor (Homo sapiens), sequence (Q96RI1 whole entry, looked up): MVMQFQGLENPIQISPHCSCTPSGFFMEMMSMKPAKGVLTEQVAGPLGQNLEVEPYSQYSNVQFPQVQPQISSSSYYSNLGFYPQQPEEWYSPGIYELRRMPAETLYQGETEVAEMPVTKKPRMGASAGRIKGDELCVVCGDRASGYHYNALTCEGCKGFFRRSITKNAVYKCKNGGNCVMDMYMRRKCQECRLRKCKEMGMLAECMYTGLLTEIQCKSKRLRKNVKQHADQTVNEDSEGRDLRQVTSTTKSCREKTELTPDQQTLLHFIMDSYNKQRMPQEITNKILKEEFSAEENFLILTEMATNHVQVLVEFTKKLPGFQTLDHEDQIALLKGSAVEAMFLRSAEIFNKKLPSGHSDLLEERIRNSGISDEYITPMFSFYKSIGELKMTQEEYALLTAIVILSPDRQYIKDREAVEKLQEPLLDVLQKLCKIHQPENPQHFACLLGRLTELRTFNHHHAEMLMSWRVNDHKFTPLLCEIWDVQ
Vitamin D3 receptor (Homo sapiens), sequence (P11473 whole entry, looked up): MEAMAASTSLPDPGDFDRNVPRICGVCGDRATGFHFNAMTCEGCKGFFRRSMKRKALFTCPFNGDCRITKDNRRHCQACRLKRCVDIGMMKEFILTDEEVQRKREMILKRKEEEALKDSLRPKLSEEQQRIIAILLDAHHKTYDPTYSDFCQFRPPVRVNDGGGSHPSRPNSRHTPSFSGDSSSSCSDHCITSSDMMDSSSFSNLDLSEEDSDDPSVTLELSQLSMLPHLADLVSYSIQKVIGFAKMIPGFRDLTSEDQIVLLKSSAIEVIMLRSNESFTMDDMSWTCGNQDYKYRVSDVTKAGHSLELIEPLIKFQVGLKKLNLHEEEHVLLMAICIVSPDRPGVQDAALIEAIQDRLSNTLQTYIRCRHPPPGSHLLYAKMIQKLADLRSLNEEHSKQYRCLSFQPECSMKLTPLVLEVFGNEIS

Regarding `CCCCOC(=O)CC`, the Potency result in [1], in assay [2], in assay [3], in assay [4], in assay [5] and in assay [6] was “inactive” throughout. Further, the Potency result in assay [7] was “inactive”.
In the case of `C=CCCC(=O)/C=C/C1C(C)=CCCC1(C)C` (configuration not stated), the Potency entry in assay [1], in [8], in assay [2], in assay [5], in assay [9] and in assay [10] was “inactive” throughout. The Potency entry in assay [7] was “inactive”.
Regarding `Nc1ccc(C(=O)O)c(O)c1`, the Potency result in assay [1], in [2], in [3], in [4], in [5] and in [6] was “inactive” in each case. Moreover, the Potency result in [7] is “inactive”.
`O=C(O)Cc1ccc2c(c1)C(=O)c1ccccc1CO2`: the Potency entry in assay [1], in assay [8], in [3], in assay [5] and in assay [7] was “inactive” throughout.
As to `CCN1C(=O)c2ccccc2C1Nc1ccc(OCCN2CCCCC2)cc1` (configuration not stated), the Potency entry in assay [1], in assay [8], in assay [2], in assay [4], in assay [5] and in [6] was “inactive” throughout. The Potency result in assay [9], in [10] and in [7] was “inactive” each time.
Regarding `CCOC(=O)NNc1ccc(N(CC)CC(C)O)nn1` (configuration not stated), the Potency entry in assay [1], in assay [2], in [3], in assay [4], in assay [5] and in [6] was “inactive” throughout. Further, the Potency result in assay [9] and in assay [7] was “inactive” in each case.
On to `CC(C)OC(=O)C(O)(CC(=O)O)CC(=O)O`, for which the Potency result in [1], in assay [8], in assay [2], in assay [4], in assay [5] and in [6] was “inactive” in each case. The Potency result in assay [10] and in assay [7] was “inactive” throughout.
Turning to `CCCCCc1ccc(Cl)cc1`, the Potency result in [1], in [2], in assay [3], in [4], in assay [5] and in assay [6] was “inactive” each time. For the same molecule, the Potency result in assay [10] was “inactive”.
As for `C=CC(C)(CCC=C(C)C)OC=O` (configuration not stated), the Potency entry in assay [1], in assay [8], in assay [3], in assay [5], in assay [9] and in assay [7] was “inactive” in each case.
`Cc1ccc(C)cc1`: the Potency entry in assay [1], in assay [8], in assay [4], in [5] and in assay [6] was “inactive” throughout.
As for `CCC(CC)C(C)CCOC(C)=O` (configuration not stated), the Potency result in assay [1], in assay [8], in [2], in assay [3], in assay [10] and in assay [7] was “inactive” throughout.
For the molecule `COc1cc(S(=O)(=O)O)c(C)cc1N=Nc1c(O)ccc2cc(S(=O)(=O)O)ccc12`, the Potency entry in [1], in assay [2], in assay [3], in assay [4], in [5] and in [6] was “inactive” each time. The Potency entry in assay [9] and in assay [7] was “inactive” in each case.
`C#CC1(O)CC[C@H]2[C@@H]3CCC4=CCCC[C@@H]4[C@H]3CC[C@@]21C` (some centres not stated): the figures for the Potency in [1], in assay [2] and in assay [5] were 11.9 µM (active), 26.6 µM (active) and 23.7 µM (active), respectively. For the same molecule, the Potency result in assay [8] and in assay [6] was “inactive” throughout.
With `CCc1cccc(CC)c1NC(=O)CN(CC(=O)O)CC(=O)O`, the Potency entry in assay [1], in [8], in assay [2], in assay [3], in assay [9] and in assay [7] was “inactive” throughout.
For `O[C@@H]([C@H](O)[C@H](O)CBr)[C@H](O)CBr`, the Potency result in [1], in assay [8], in assay [3], in assay [4], in assay [5] and in [6] was “inactive” throughout. Further, the Potency result in assay [9] is “inactive”.
As to `Nc1nc2c(ncn2COCCO)c(=O)[nH]1`, the Potency entry in [1], in [2], in assay [3], in assay [4], in assay [5] and in assay [6] was “inactive” throughout. The Potency result in assay [9] is “inactive”.
Consider `CCCCCCCC/C=C\CCCCCCCCN`, for which the Potency result in assay [1], in assay [8], in assay [5], in assay [9] and in assay [10] was “inactive” throughout.
On to `CCCCCCCCCCOC(=O)c1ccccc1C(=O)OCCCCCCCC`, for which the Potency entry in [1], in assay [8], in assay [2] and in [5] was “inactive” each time.
On to `C=Cc1cccc(C)c1`, for which the Potency entry in [1], in [8], in assay [2], in assay [3], in [9] and in assay [7] was “inactive” throughout.
In the case of `CCCCCCCCCCCC(=O)OCC(C)OC(=O)CCCCC(=O)O` (configuration not stated), the Potency result in assay [1], in [8], in [2], in [3], in assay [9] and in assay [10] was “inactive” in each case.
Turning to `O=C1C(c2[nH]c3ccc(S(=O)(=O)O)cc3c2O)=Nc2ccc(S(=O)(=O)O)cc21`, the Potency result in [1], in assay [8], in assay [2], in [3], in [9] and in assay [10] was “inactive” throughout. Moreover, the Potency entry in [7] was “inactive”.
Consider `ClCCl`, for which the Potency entry in assay [1], in [8], in assay [2], in assay [3], in [9] and in assay [10] was “inactive” in each case.
`Nc1nc(-c2ccccc2)cs1`: the Potency result in assay [1], in [2], in assay [4], in assay [5], in assay [6] and in [9] was “inactive” each time. For the same molecule, the Potency entry in assay [10] and in assay [7] was “inactive” in each case.
For `COc1cc(/C=C/c2ccccc2)oc(=O)c1`, the Potency result in [1], in assay [2], in [3], in assay [5], in assay [9] and in assay [7] was “inactive” in each case.
With `CC[N+](CC)(CC)CCOC(=O)C(C1CCCC1)C1CCCC1`, the Potency result in assay [1], in assay [2], in [3], in [5], in assay [10] and in [7] was “inactive” each time.
As to `O=C1NC(=O)[C@@H]2CC=CC[C@H]12`, the Potency result in assay [1], in [2], in assay [4], in [6], in [9] and in [10] was “inactive” in each case. Besides, in [7], the Potency result is “inactive”.
With `O=[N+]([O-])c1ccc(F)c(Cl)c1`, the Potency result in assay [1], in [2], in assay [4], in assay [6], in [9] and in assay [10] was “inactive” each time. Also, the Potency result in [7] was “inactive”.
Turning to `CCCCCCCC`, the Potency entry in assay [1], in [2], in [3], in assay [4], in assay [6] and in assay [9] was “inactive” in each case. Besides, the Potency result in [10] and in [7] was “inactive” throughout.
As for `CC1=CCC(=C(C)C)CC1`, the Potency entry in assay [1], in assay [2] and in assay [5] was “inactive” each time.
In the case of `O=C1OC2(c3ccc(O)cc3Oc3cc(O)ccc32)c2ccc(N=C=S)cc21`, the Potency entry in [1], in [2], in [3], in assay [6] and in assay [9] was “inactive” throughout.
